# ChEMBL document CHEMBL5606458, “ASAP - ZIKV NS2B-NS3 protease fluorescence single point” (2024)
# Out of some 2,700 compounds screened, about 160 (5.9%) showed an effect of 50% or more. Many of the other results were omitted from the sample, so strong results are more common in it than they were.
# Biological target: Nonstructural protein 3 (Zika virus) (UniProt A0A024AXB9)
# [1] = PRVABC59, Concentration 15.0 uM, Number of replicates 1.0
# [2] = PRVABC59, Concentration 50.0 uM, Number of replicates 1.0
# Nonstructural protein 3 (Zika virus), sequence (A0A024AXB9 as listed by the source): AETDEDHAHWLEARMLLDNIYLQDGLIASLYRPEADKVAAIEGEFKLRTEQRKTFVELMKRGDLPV
smiles,measurement,setting,value
COc1cc(NC(=O)c2cc(Cl)ccc2NS(=O)(=O)c2ccc(Oc3ccccc3Cl)cc2)cc(OC)c1,inhibition,[1],24.1%
Cc1ccc(NC(=O)c2cc(Cl)ccc2NS(=O)(=O)c2ccc(Oc3ccccc3Cl)cc2)cc1Br,inhibition,[1],43.3%
CC(=O)Nc1ccc(NC(=O)c2cc(Cl)ccc2NS(=O)(=O)c2ccc(Oc3ccccc3Cl)cc2)c(C(F)(F)F)c1,inhibition,[1],23.4%
O=C(Nc1ccc(Br)c(C(F)(F)F)c1)c1cc(Cl)ccc1NS(=O)(=O)c1ccc(Oc2ccccc2Cl)cc1,inhibition,[1],29.1%
O=C(Nc1cccc(Cl)c1Br)c1cc(Cl)ccc1NS(=O)(=O)c1ccc(Oc2ccccc2Cl)cc1,inhibition,[1],25.4%
COc1ccc(NC(=O)c2cc(Cl)ccc2NS(=O)(=O)c2ccc(Oc3ccccc3Cl)cc2)cc1C(F)(F)F,inhibition,[1],51.3%
O=C(Nc1cc(Br)ccc1F)c1cc(Cl)ccc1NS(=O)(=O)c1ccc(Oc2ccccc2Cl)cc1,inhibition,[1],24.4%
O=C(Nc1ccc(Br)cc1O)c1cc(Cl)ccc1NS(=O)(=O)c1ccc(Oc2ccccc2Cl)cc1,inhibition,[1],58.9%
COc1ccc(-c2cc(NC(=O)c3cc(Cl)ccc3NS(=O)(=O)c3ccc(Oc4ccccc4Cl)cc3)[nH]n2)cc1,inhibition,[1],57.5%
O=C(Nc1ccc(F)c(Br)c1)c1cc(Cl)ccc1NS(=O)(=O)c1ccc(Oc2ccccc2Cl)cc1,inhibition,[1],48.7%
COc1cc(NC(=O)c2cc(Cl)ccc2NS(=O)(=O)c2ccc(Oc3ccccc3Cl)cc2)ccc1Br,inhibition,[1],60.4%
COc1ccc(Cl)c(NC(=O)c2cc(Cl)ccc2NS(=O)(=O)c2ccc(Oc3ccccc3Cl)cc2)c1,inhibition,[1],25.8%
O=Cc1ccc(N2CCC(C(=O)Nc3ccc(-n4cccn4)cc3)CC2)cc1,inhibition,[2],21.4%
Cn1cc(NC(=O)c2ccccc2-c2ccc(C(=O)O)nc2)cn1,inhibition,"PRVABC59, Concentration 49.5 uM, Number of replicates 2.0, Standard deviation 2.4498358087391408 %",-1.15%
same,inhibition,"PRVABC59, Concentration 99.01 uM, Number of replicates 2.0, Standard deviation 1.6656005687321722 %",-0.876%
same,inhibition,"PRVABC59, Concentration 198.0 uM, Number of replicates 2.0, Standard deviation 2.3203289956835937 %",3.27%
O=C(NCCc1c[nH]c2cccnc12)[C@@]1(c2ccc(F)cc2)CCCNC1,inhibition,"PRVABC59, Concentration 49.5 uM, Number of replicates 2.0, Standard deviation 1.1099611949443484 %",2.3%
same,inhibition,"PRVABC59, Concentration 99.01 uM, Number of replicates 2.0, Standard deviation 0.8664361984862207 %",-0.092%
same,inhibition,"PRVABC59, Concentration 198.0 uM, Number of replicates 2.0, Standard deviation 1.4816570758007732 %",-1.42%
O=C(c1cc(Cl)ccc1NS(=O)(=O)c1ccc(Oc2ccccc2Cl)cc1)N1CCN(C(=O)[C@@H]2CCCO2)CC1,inhibition,[1],-3.32%
CC(C)c1cccc(C(C)C)c1NC(=O)C1CCN(c2ccc(C=O)cc2)CC1,inhibition,[2],22.1%
O=Cc1ccc(N2CCC(C(=O)N3CCC(Cc4ccccc4)CC3)CC2)cc1,inhibition,[2],24.7%
CNC(=O)[C@H]1CCN(S(=O)(=O)c2ccc(Oc3ccccc3Cl)cc2)C1,inhibition,"PRVABC59, Concentration 49.5 uM, Number of replicates 2.0, Standard deviation 2.3503648629811855 %",6.33%
same,inhibition,"PRVABC59, Concentration 99.01 uM, Number of replicates 2.0, Standard deviation 2.692773952478603 %",8.32%
same,inhibition,"PRVABC59, Concentration 198.0 uM, Number of replicates 2.0, Standard deviation 0.3043636351088153 %",5.71%
CC(=O)N1CCC(N(C)C(=O)c2cc(Cl)ccc2NS(=O)(=O)c2ccc(Oc3ccccc3Cl)cc2)CC1,inhibition,[1],11.3%
Cc1cc(CO)c2cccc(CC(=O)NCCc3ncc[nH]3)c2n1,inhibition,"PRVABC59, Concentration 49.95 uM, Number of replicates 2.0, Standard deviation 0.020358613704702253 %",12.5%
same,inhibition,"PRVABC59, Concentration 99.9 uM, Number of replicates 2.0, Standard deviation 0.02544995300481825 %",32.3%
COc1ncc(NC(=O)c2cc(Cl)ccc2NS(=O)(=O)c2ccc(Oc3ccccc3Cl)cc2)cc1Br,inhibition,[1],67.3%
COc1ncc(Br)cc1NC(=O)c1cc(Cl)ccc1NS(=O)(=O)c1ccc(Oc2ccccc2Cl)cc1,inhibition,[1],22.9%
COc1cc(Br)ccc1NC(=O)c1cc(Cl)ccc1NS(=O)(=O)c1ccc(Oc2ccccc2Cl)cc1,inhibition,[1],56.4%
O=C(Nc1ncc(Br)cc1O)c1cc(Cl)ccc1NS(=O)(=O)c1ccc(Oc2ccccc2Cl)cc1,inhibition,[1],55.3%
COc1cc(Cl)c(C)cc1NC(=O)c1cc(Cl)ccc1NS(=O)(=O)c1ccc(Oc2ccccc2Cl)cc1,inhibition,[1],22.4%
O=C(Nc1ncc(Br)nc1Cl)c1cc(Cl)ccc1NS(=O)(=O)c1ccc(Oc2ccccc2Cl)cc1,inhibition,[1],16.8%
CCc1cc(Br)ccc1NC(=O)c1cc(Cl)ccc1NS(=O)(=O)c1ccc(Oc2ccccc2Cl)cc1,inhibition,[1],41.5%
O=C(Nc1cnc(Cl)c(Br)c1)c1cc(Cl)ccc1NS(=O)(=O)c1ccc(Oc2ccccc2Cl)cc1,inhibition,[1],23%
O=C(Nc1ncc(F)cc1Br)c1cc(Cl)ccc1NS(=O)(=O)c1ccc(Oc2ccccc2Cl)cc1,inhibition,[1],23.4%
COc1ccc(CNC(=O)c2cc(Cl)ccc2NS(=O)(=O)c2ccc(Oc3ccccc3Cl)cc2)cc1F,inhibition,[1],26.5%
O=C(c1cc(Cl)ccc1NS(=O)(=O)c1ccc(Oc2ccccc2Cl)cc1)N1CCN(c2ncccn2)CC1,inhibition,[1],7.48%
O=Cc1ccc(N2CCC(C(=O)Nc3ccccc3I)CC2)cc1,inhibition,[2],24.9%
O=Cc1ccc(N2CCC(C(=O)Nc3ccc(Br)c(Cl)c3Cl)CC2)cc1,inhibition,[2],20.9%
CC(C)(C)N(C[C@H](O)c1ccc(O)c(CO)c1)C(=O)c1cc(Cl)ccc1NS(=O)(=O)c1ccc(Oc2ccccc2Cl)cc1,inhibition,[1],14.6%
COc1ccccc1OCCCN(C)C(=O)C1CCN(c2ccc(C=O)cc2)CC1,inhibition,[2],22.6%
CC(C)(COC(=O)c1cccc(F)c1)NC(=O)c1cc(N)cc(Cl)c1,inhibition,"PRVABC59, Concentration 49.5 uM, Number of replicates 2.0, Standard deviation 1.1247891306000573 %",3.45%
same,inhibition,"PRVABC59, Concentration 99.01 uM, Number of replicates 2.0, Standard deviation 1.4129417390724304 %",5.8%
same,inhibition,"PRVABC59, Concentration 198.0 uM, Number of replicates 2.0, Standard deviation 1.2082537148179389 %",9%
NCc1cccc(NC(=O)C2CN(C(=O)OCc3ccccc3)C2)c1,inhibition,"PRVABC59, Concentration 49.5 uM, Number of replicates 2.0, Standard deviation 0.7047125451631892 %",1.12%
same,inhibition,"PRVABC59, Concentration 99.01 uM, Number of replicates 2.0, Standard deviation 1.0691153353532887 %",3.88%
same,inhibition,"PRVABC59, Concentration 198.0 uM, Number of replicates 2.0, Standard deviation 0.2800776094724739 %",10.1%
O=Cc1ccc(N2CCC(C(=O)NCCNC(=O)c3ccccc3Cl)CC2)cc1,inhibition,[2],20.1%
CC(=O)N[C@@H](CCCCN)C(=O)Nc1ccccc1Cc1cccc2c(CO)cc(C)nc12,inhibition,"PRVABC59, Concentration 49.95 uM, Number of replicates 2.0, Standard deviation 1.4556435772845158 %",-3.65%
same,inhibition,"PRVABC59, Concentration 99.9 uM, Number of replicates 2.0, Standard deviation 0.5191459981690598 %",11.6%
CC(=O)N[C@@H](Cc1ccc(CN)cc1)C(=O)Nc1cccc2c(CO)cc(C)nc12,inhibition,"PRVABC59, Concentration 49.95 uM, Number of replicates 2.0, Standard deviation 1.5120886598590335 %",62.5%
same,inhibition,"PRVABC59, Concentration 99.9 uM, Number of replicates 2.0, Standard deviation 0.31634008358167093 %",95.8%
CC(=O)N[C@@H](CCCN)C(=O)Nc1cccc2c(CO)cc(C)nc12,inhibition,"PRVABC59, Concentration 49.95 uM, Number of replicates 2.0, Standard deviation 2.340889239911572 %",9.01%
same,inhibition,"PRVABC59, Concentration 99.9 uM, Number of replicates 2.0, Standard deviation 2.049858170273299 %",41.2%
Cc1cc(CO)c2cccc(C[C@H](NC(=O)Cc3cccc(CN)c3)C(=O)O)c2n1,inhibition,"PRVABC59, Concentration 49.95 uM, Number of replicates 2.0, Standard deviation 1.661005908968333 %",-1.72%
same,inhibition,"PRVABC59, Concentration 99.9 uM, Number of replicates 2.0, Standard deviation 1.2746087015891263 %",6.96%
CC(=O)N[C@@H](CCCN)C(=O)Nc1ccccc1Cc1cccc2c(CO)cc(C)nc12,inhibition,"PRVABC59, Concentration 49.95 uM, Number of replicates 2.0, Standard deviation 1.2164295290794762 %",11.2%
same,inhibition,"PRVABC59, Concentration 99.9 uM, Number of replicates 2.0, Standard deviation 0.5089666913167087 %",30.6%
CC(=O)N[C@@H](CCCCN)C(=O)Nc1cccc2c(CO)cc(C)nc12,inhibition,"PRVABC59, Concentration 49.95 uM, Number of replicates 2.0, Standard deviation 2.062511665720634 %",70.2%
same,inhibition,"PRVABC59, Concentration 99.9 uM, Number of replicates 2.0, Standard deviation 0.26572610179233236 %",93.5%
Cn1cc(CNC(=O)c2ccccc2[C@@H]2CCCNC2)cn1,inhibition,"PRVABC59, Concentration 49.5 uM, Number of replicates 2.0, Standard deviation 1.3820269413959925 %",-1.82%
same,inhibition,"PRVABC59, Concentration 99.01 uM, Number of replicates 2.0, Standard deviation 1.129463511127855 %",-0.227%
same,inhibition,"PRVABC59, Concentration 198.0 uM, Number of replicates 2.0, Standard deviation 0.6425212666298173 %",0.6%
